# From PubChem
# TDP1 cell noCPT – qHTS for Inhibitors of human tyrosyl-DNA phosphodiesterase 1 (TDP1): qHTS in cells in absence of CPT. Potency, µM (doses to about 46.2 µM), for inactives: at the highest dose activity change, negative = growth inhibition, hits mostly inhibitors. 15% of 420,000 active. AID 686978, 2013. DT40 Tdp1-/- hTDP1 cells, no CPT, ATP luminescence, 48 h; also: nearly all actives have a fitted effect of over 55% in size
#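 No-CPT arm: Tdp1-/-;hTDP1 DT40 cells (400/well) plus compounds, incubated ≥48 hr at 37 °C. Readout CellTiter-Glo luminescence.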
# KB-V1 MDR tox – kills drug-selected multidrug resistant KB-V1 cells; KB-V1 MDR cells viability, CellTiter-Glo, 72 h; 3.4% of 400,000 active; Potency, µM (doses to about 46.1 µM), usual class: cytotoxic; also: nearly all actives have a fitted effect of over 60% in size
#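 KB-V1 cells (P-gp-expressing MDR subline of KB-3-1) in phenol-red-free DMEM with 10% FBS were exposed to library compounds over a concentration series for 72 h at 37 degrees C. Viability read by CellTiter-Glo luminescence; concentration-effect curves fitted after normalization.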
# DT40 TDP1 CPT – growth inhibition of DT40 Tdp1-/-;hTDP1 cells with camptothecin (screen for TDP1 inhibitors) | AID 686979 | chicken DT40 Tdp1-/-;hTDP1 cells + 20 nM CPT, ATP luminescence, 48 h | Potency, µM (doses to about 46.2 µM), for inactives: top-dose activity change, negative = growth inhibition, actives largely listed as inhibitors | 12% of 420,000 active; also: nearly all actives have a fitted effect of over 55% in size
#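 Chicken DT40 Tdp1-/- cells complemented with human TDP1, 400 cells/well, exposed to compounds plus 20 nM camptothecin for at least 48 h at 37 C; viability read as ATP content by CellTiter-Glo luminescence.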
# HT1080 IDH1KD tx – toxicity to HT-1080 IDH1 knockdown cells (counter line) | HT-1080 IDH1 knockdown viability, ATP luminescence, 48 h | Potency, µM (top dose mostly 46.1 µM), inactives show top-dose activity, negative = toxicity, usual class: cytotoxic | 2% of 360,000 active | AID 686971;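 also: 0% = DMSO wells and -100% = cell-free medium wells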
#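 After a 2 h attachment period, IDH1KD HT-1080 cells took pin-transferred compound for 48 h at 37 °C; ATP-based luminescence after 10 min room-temperature reagent incubation reported viability.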
# KB-3-1 cytotox – kills parental KB-3-1 adenocarcinoma cells; 1.4% of 400,000 active; KB-3-1 viability, CellTiter-Glo ATP luminescence, 72 h; Potency, µM (titrated, usually from 46.1 µM), most hits filed as cytotoxic; also: nearly all actives have a fitted effect of over 60% in size
#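 Parental KB-3-1 viability, qHTS format: 72 h compound exposure, 37 °C; CellTiter-Glo; media-only wells and DMSO plates as controls; concentration-effect fits on corrected data.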
# HT1080-NT tox – kills 2HG-producing HT-1080-NT fibrosarcoma cells; Potency, µM (titrated, usually from 46.1 µM), for the others: at the top dose activity, negative = less viability, most hits filed as cytotoxic; 1.6% of 360,000 active; HT-1080-NT fibrosarcoma viability, CellTiter-Glo ATP luminescence, 48 h;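 also: NT is the 2HG producing partner of a matched IDH1 knockdown line; 0% = DMSO-treated cells and -100% = media-only wells without cells; nearly all actives have a fitted effect of over 55% in size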
#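 HT-1080-NT fibrosarcoma cells (2HG-overproducing), 750 cells/well in RPMI with 5% FBS, dosed after 2 h and incubated 48 h at 37C. CellTiter-Glo luminescence normalized to DMSO and no-cell wells; concentration-response curves fitted and classed.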
# Active calls of the source: *; i = inactive; ? = inconclusive; nt = not tested or not shown; ! = not active in a repeat; [ ] = dose if it differs, or a comment. A selection: hits, their analogues and other compounds. The true share with any hit is near 19%. Calls follow the shape of the dose curve; as a rule, active = well fitted curve in the direction sought with a large enough effect; inconclusive = small, poorly fitted or top-dose-only effect, or another doubt; inactive = no such curve, though single readings can be large; an effect the other way counts as inactive or inconclusive. Unless noted, % is scaled to controls: 0 for no effect and ±100 for the full control effect; potency is read from the fitted curve at half-maximal effect.
SMILES,TDP1 cell noCPT,KB-V1 MDR tox,DT40 TDP1 CPT,HT1080 IDH1KD tx,KB-3-1 cytotox,HT1080-NT tox
CC(=O)OC[C@]12C[C@H](OC(=O)CC(C)C)C(C)=C[C@H]1O[C@H]1[C@H](O)[C@@H](OC(C)=O)[C@@]2(C)[C@]12CO2,0.0092µM*,nt,0.012µM*,nt,nt,nt
O[C@H]1CCCC[C@H]1N1CCC(c2ccccc2)CC1,-4%,nt,-8%,nt,nt,nt
O=C1CN=C(c2ccccc2)c2cc(Cl)ccc2N1CC1CC1,24µM*,nt,?,nt,nt,nt
C=CC[C@]1(O)CC[C@H]2[C@@H]3CCC4=CC(=O)CCC4=C3C=C[C@@]21C,7.5µM*,nt,13µM*,nt,nt,nt
COc1ccc(CC(=O)N2CCN(C)CC2)cc1,10%,i,8%,1%,i,-10%
C[C@]12CC[C@H]3[C@@H](CCC4=CC(=O)CC[C@@]43C)[C@@H]1CC[C@@H]2OC(=O)CCc1ccccc1,?,nt,-13%[92.5 µM],nt,nt,nt
CN(C)c1ccc(/C=C/C=C/c2sc3ccccc3[n+]2C)cc1,0.13µM*,i,0.92µM*,?,10µM*,21µM*
COc1ccc(C(=O)N/N=C/C23CC[C@@H](O)CC2(O)CC[C@@H]2[C@@H]3CCC3(C)C(C4=CC(=O)OC4)CCC23O)cc1 (stereo partly specified),-1%,i,-3%,?,?,?
CC12CCC(=O)CC1CCC1C2C(=O)CC2(C)C1CCC2(C)O (stereo unspecified),4%,i,0%,19%,i,16%
Clc1cccc(N2Cc3ccccc3-n3nncc3C2)c1,?,i,?,?,i,-23%
COc1cc2c(cc1OC)[C@@H]1C(=O)c3ccc4c(c3O[C@@H]1CO2)C[C@H](C(C)C)O4,0.16µM*,?,0.26µM*,-26%,?,?
CC[C@H]1CN(C)CCc2c([nH]c3ccccc23)C(=O)C[C@@H]1/C(=C\OC)C(=O)OC,-19%,i,29µM*,1%,i,-3%
O=C(O[C@H]1CN2CCC1CC2)N1CCc2ccccc2[C@@H]1c1ccccc1,21µM*,nt,?,nt,nt,nt
O=C1NC(=O)N(Cc2ccc(F)cc2)C(=O)/C1=C\c1ccc(N2CCCC2)cc1,-14%,i,11%,-6%,i,-1%
CC(CC(C#N)(c1ccccc1)c1ccccc1)N(C)C (stereo unspecified),?,?,?,-15%,i,?
CN(C)[C@@H]1C(=O)C(C(N)=O)=C(O)[C@@]2(O)C(=O)C3=C(O)c4c(O)ccc(Cl)c4[C@@](C)(O)[C@H]3C[C@@H]12,?,?,15µM*!,-8%,i,-8%
O=C(c1ccc(Cl)cc1)C1CCCN(Cc2cccc3cccnc23)C1 (stereo unspecified),16µM*,i,23µM*,?,i,-30%
Cc1cccc(Cc2cnc[nH]2)c1C,-2%,nt,7%,nt,nt,nt
COc1ccc(CCNC(=O)c2cnc3sc(N4CCCCCC4)nn3c2=O)cc1,9.2µM*,i,21µM*,nt,i,nt
CCC(c1nnnn1Cc1ccccc1)N1CCC2(CC1)C(=O)NCN2c1ccccc1 (stereo unspecified),?,i,?,-10%,i,3%
COC(=O)C1=C(c2ccc(OCc3ccccc3)cc2)C[C@@H]2CC[C@H]1N2C(=O)NCc1ccc2[nH]ccc2c1,?,i,?,-4%,i,-9%
O=C(Cn1c(=O)c(C(F)(F)F)nc2ccccc21)N1CCC2(CC1)OCCO2,0%,i,-5%,-1%,i,11%
CC(=O)N1CCCc2cc(S(=O)(=O)N3CCCC(C(=O)Nc4cccc(F)c4)C3)ccc21 (stereo unspecified),?,i,?,-11%,?,-2%
COc1cccc2c1N=C1CCCC3CN(C(C)=O)CCC123 (stereo unspecified),-10%,i,-7%,6%,i,0%
Cc1ccc(C)c(OCc2cc(C(=O)N3C[C@H]4C[C@@H](C3)c3cccc(=O)n3C4)no2)c1,7%,i,-6%,2%,i,5%
SMILES,TDP1 cell noCPT,KB-V1 MDR tox,DT40 TDP1 CPT,HT1080 IDH1KD tx,KB-3-1 cytotox,HT1080-NT tox
COC(=O)C1=C(c2ccc(S(C)(=O)=O)cc2)C[C@@H]2CC[C@H]1N2C(=O)N1CCCCC1,-18%,i,-27%,8%,i,4%
O=C1OC(c2ccc(Cl)cc2)=N/C1=C\N1CC2CC(C1)c1cccc(=O)n1C2 (stereo unspecified),-6%,i,?,2%,i,-9%
S=C(S)N1CCCC1,0.053µM*,i,0.06µM*,3%,i,0%
CC(C)NCC(O)COc1cccc2[nH]ccc12 (stereo unspecified),-19%,nt,?,nt,nt,nt
Cc1ccccc1OCCN=Cc1c(O)n(C)c(=O)n(C)c1=O,21µM*,?,?,-17%,i,2%
COc1cc(/C=C/C(=O)c2c(O)n(CCc3ccccc3)c(=O)[nH]c2=O)ccc1O,10µM*,i,13µM*,12µM*,i,?
Cc1oc(-c2ccccc2)nc1CN1C(=O)C(C)N=C(c2ccccc2F)c2cc(Cl)ccc21 (stereo unspecified),?,i,?,-6%,i,-1%
